Bioassay records (PubChem BioAssay)
BAZ2B block: blocks human BAZ2B; Q9UIF8; Potency, µM (doses to about 114 µM), hits mostly inhibitors; 4.4% of 360,000 active; AID 504333; AlphaScreen BAZ2B-H3K14Ac peptide displacement; further: nearly all actives have a fitted effect of over 60% in size
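Compounds, titrated to a top concentration of 110 uM, were incubated 30 min at room temperature with preformed BAZ2B/acetyl-K14 H3 peptide complex (50 nM each). Proximity signal was measured by AlphaScreen after 20 min with beads.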
VDR inhibitor: inhibitors of human vitamin D receptor; 0.93% of 400,000 active; Potency, µM, usual class: inhibitors; VDR-SRC2-3 peptide fluorescence polarization, 2 h; P11473
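Measured by FP: displacement of SRC2-3 coactivator peptide from VDR by library compounds, following a two-hour ambient incubation.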
PLK1 PBD inh: blocks phosphopeptide binding to human PLK1 polo-box domain | Plk1 PBD binding of FITC phosphopeptide, fluorescence polarization | Potency, µM, usual class: inhibitors | AID 720504 | 2.8% of 360,000 active; further: series mostly up to about 57 µM; nearly all actives have a fitted effect of over 65% in size
HP1b binding inh: HP1-beta chromodomain-methylated histone interaction inhibition; AlphaScreen HP1-beta / biotin-H3K9me3 peptide binding; Potency, µM (doses to about 114 µM), most hits filed as inhibitors; 0.56% of 390,000 active; further: nearly all actives have a fitted effect of over 70% in size
Target sequence (P83916 whole entry, looked up): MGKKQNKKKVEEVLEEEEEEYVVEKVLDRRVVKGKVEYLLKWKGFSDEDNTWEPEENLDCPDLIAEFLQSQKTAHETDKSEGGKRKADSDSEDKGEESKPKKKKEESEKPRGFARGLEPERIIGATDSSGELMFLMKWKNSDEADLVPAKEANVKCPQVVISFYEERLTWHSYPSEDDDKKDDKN
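HP1-beta protein (50 nM final) preincubated 30 min at room temperature with biotinylated H3(1-18)K9me3 peptide (50 nM) in PBS pH 7.4, 0.01% Tween-20, then compound added for 30 min. AlphaScreen streptavidin donor/nickel chelate acceptor beads (10 ug/mL final), 30 min dark, luminescence read.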
JMJD2A Tudor: JMJD2A Tudor domain (human) inhibition; O75164; Potency, µM (highest dose often 114 µM), most hits filed as inhibitors; 4.4% of 390,000 active; AlphaScreen JMJD2A-Tudor / H3K4me3 peptide binding; further: nearly all actives have a fitted effect of over 50% in size
G9a block: G9a (human) methyltransferase inhibition | G9a H3K9 monomethylation, AlphaScreen, 2 h | 8.8% of 350,000 active | Q96KQ7 | Potency, µM (titrated, usually from 102 µM), usual class: inhibitors | AID 504332; further: nearly all actives have a fitted effect of over 75% in size
Target sequence (Q96KQ7 913-1193 limits assumed): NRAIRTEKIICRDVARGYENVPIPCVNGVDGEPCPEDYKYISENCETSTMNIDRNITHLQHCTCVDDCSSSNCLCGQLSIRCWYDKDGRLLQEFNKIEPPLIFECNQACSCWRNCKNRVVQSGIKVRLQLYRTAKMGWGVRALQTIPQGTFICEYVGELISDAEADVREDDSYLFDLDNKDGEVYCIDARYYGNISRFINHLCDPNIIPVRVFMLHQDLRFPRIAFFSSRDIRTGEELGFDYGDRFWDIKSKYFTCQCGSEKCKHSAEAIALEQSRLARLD
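Chemiluminescent proximity detection of H3K9 monomethylation, read after 10 min bead incubation in the dark. Reaction: 20 nM G9a, 500 nM biotin-H3K9 peptide, 20 uM SAM cofactor, 2 h, room temperature, following 15 min enzyme-compound preincubation.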
A number is an active result; 0 = inactive; ? = inconclusive; - = not tested or not shown; [ ] = dose if it differs, or a comment. An excerpt weighted towards active compounds, which were near 11% of everything screened. The call rests on the fitted dose curve; in most records, active means well fitted curve in the direction sought with a large enough effect; inconclusive means small, poorly fitted or top-dose-only effect, or another doubt; inactive means no such curve, though single readings can be large; an effect the other way counts as inactive or inconclusive.

SMILES | BAZ2B block | VDR inhibitor | PLK1 PBD inh | HP1b binding inh | JMJD2A Tudor | G9a block
NS(=O)(=O)c1cccc(NC(=O)COC(=O)c2cc(-c3ccc(Cl)cc3)nc3ccccc23)c1 | 0 | 0 | 0 | 0 | 0 | 35.5µM
Cc1ccc(N(C)C(=O)c2cnn(-c3ccccc3)c2C)c(C)c1 | 0 | 0 | 0 | 0 | 0 | -
Cc1nnc(NC(=O)c2ccc(F)c(S(=O)(=O)N3CCOCC3)c2)s1 | - | 0 | 0 | 0 | 0 | -
COc1ccc(CCNC(=O)CCCCCn2c(=O)[nH]c3cc(OC)c(OC)cc3c2=O)cc1OC | 0 | 0 | - | 0 | 0 | 0
O=C(OCC#CCSc1nnc(-c2cccc3ccccc23)o1)c1sc2ccccc2c1Cl | - | - | - | - | 0 | -
O=[N+]([O-])c1ccc(C=NNc2ccc(S(=O)(=O)O)cc2)cc1 | - | 0 | 0 | 0 | 79µM | -
Oc1c(C=NCc2ccccc2)sc2ccccc12 | ? | 0 | 0 | ? | 89.1µM | ?
Cc1nc2ncccn2c1-c1csc(Nc2ccccc2)n1 | 0 | 0 | 0 | 0 | ? | 25µM
COc1cccc(CN(C)CC(=O)NC(=O)NCc2ccccc2)c1 | 0 | 0 | 0 | 0 | 0 | ?
Cc1nc2cc(N)ccc2n1C1CCCCC1 | ? | 0 | 0 | 0 | 0 | 14µM
CC12CN3CC(=O)N4CC5(C)CN(CC(C)(C4)C5=O)C(=O)CN(C1)CC(C)(C3)C2=O | 0 | 0 | 0 | 0 | 0 | 35µM
COC(=O)C1(C)NCCc2c1[nH]c1ccccc21 (stereo not drawn) | 0 | 0 | 0 | 0 | 0 | 0[12.7 µM]
CCOC(=O)C1CCN(Cc2cc(=O)oc3cc(C)ccc23)CC1 | 0 | 0 | 0 | 0 | 0 | 0
COC(=O)c1c(NC(=O)CSc2ncn[nH]2)sc(C)c1C | 0 | 0 | 0 | 0 | 0 | 4µM
Cc1cccc(N2CCN(C(=O)CCc3nnc4n(CC(C)C)c(=O)c5ccccc5n34)CC2)c1C | 0 | 0 | - | 0 | 0 | 0
CCN(CC)P(=O)(Nc1ccc(C)cc1Br)c1ccc(N(C)C)cc1NC(=O)c1ccco1 (stereo not drawn) | ? | 0 | 0 | ? | 39.8µM | 39.8µM
C=CCNC(=S)N/N=C/c1ccc(C)c([N+](=O)[O-])c1 | 0 | 0 | 0 | 0 | 0 | 0
CCn1c(/C=C/c2cc[n+](C)cc2)nc2ccccc21 | ? | 0 | 0 | 0 | ? | 35µM
CC1CCN(c2ccc(NC(=O)Cn3c(=O)oc4ccccc43)cc2)CC1 | ? | 0 | ? | 0 | 0 | 0
Cc1onc(-c2ccccc2)c1C(=O)NC(=S)Nc1sc2c(c1C#N)CCC(C)C2 (stereo not drawn) | ? | ? | 9.5µM | 0 | 0 | 3.5µM
Cc1c(Cl)cccc1NC(=O)c1ccc(-n2ccnc2)nc1 | 0 | 0 | 0 | 0 | 0 | 0
Cc1ccc(C)c(S(=O)(=O)N2CCCOC2CNC(=O)C(=O)NC2CC2)c1 (stereo not drawn) | 0 | 0 | 0 | 0 | 0 | -
Cc1ccc(CNC(=O)C2CCN(c3nn4c(=O)cc(C)nc4s3)CC2)cc1 | 0 | 0 | 0 | 0 | 0 | 0
COc1ccc(COc2cc(-c3cccc(OC)c3)nc3ccc(N)cc23)cc1 | ? | 0 | 0 | 0 | ? | 45µM
Cc1noc(C)c1C(=O)Nc1ccc(Cl)cc1C(F)(F)F | 0 | 0 | 0 | 0 | 0 | 0
SMILES | BAZ2B block | VDR inhibitor | PLK1 PBD inh | HP1b binding inh | JMJD2A Tudor | G9a block
Cc1cc(C(=O)COC(=O)c2n[nH]c3ccccc23)c(C)n1C | ? | 0 | 0 | 0 | 63µM | ?
Cc1ccc(S(=O)(=O)NC(C(=O)N2CCN(S(=O)(=O)c3cccc(F)c3)CC2)C(C)C)cc1 (stereo not drawn) | 0 | 0 | 0 | 0 | 0 | 0
NS(=O)(=O)c1ccc(N/C=C\C(=O)c2ccc3ccccc3c2)cc1 | ? | 0 | 0 | 0 | 0 | 8.9µM
COc1cc(/C=C/C(=O)OCc2csc(CC(=O)Nc3ccc(C)cc3)n2)ccc1OCC#N | 0 | 0 | 0 | 0 | 0 | 10µM
COc1ccc(/C=C2\Sc3ccc(C(=O)NCC4CCCO4)cc3N(C)C2=O)cc1 (stereo not drawn) | 0 | 0 | ? | 0 | ? | 12.6µM
O=C(CSCc1cccc(Br)c1)N=Nc1c(O)[nH]c2ccccc12 | 50µM | 0 | 0 | 0 | 0 | 0[0.0925 µM]
